Several values for one entry are separate records, joined by “and”; a condition that tells them apart may be missing. Equal values may be shown once. Where a structure was tested more than once in an assay, its records may differ in their call. Activity calls are given as the source filed them. How the source made its calls: active means hit-call score of the fitted dose curve at least 0.9, where 1 is the maximum; inactive means score below 0.9.
assay: ATG_NRF2_ARE_CIS: Attagene CIS-FACTORIAL HepG2 Assay for human Nuclear Factor Erythroid 2 Related Factor 2 (NFR2) response to Antioxidant Response Elements (ARE) (AID 2282992); conditions: HepG2 Attagene ARE/NRF2 reporter, transcription factor activity; actives raise or lower the signal;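 on AC50: reporter mRNA level measured by RT-PCR and capillary electrophoresis fluorescence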
In short: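 Using transiently transfected HepG2 cells exposed for 24 h, reporter mRNA levels were determined by RT-PCR with fluorescent primer extension and capillary electrophoresis, analysed for gain or loss of signal against DMSO.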

Question: Which outcome does the source give for `N#CN=C(N)N` here?
Answer: The outcome was “inactive”.

Question: With `CCC(=O)C(CC(C)N(C)C)(c1ccccc1)c1ccccc1` (stereo unspecified) as the compound, how does the outcome read?
Answer: Its outcome is “inactive”.

Question: For `CCc1ccccc1C`, which outcome is on record?
Answer: Its outcome is “inactive”.

Question: For `CCNc1nc(NC(C)(C)C)nc(SC)n1`, which outcome is on record?
Answer: Its outcome is “inactive”.

Question: With `CC(C)(C)CC(C)(C)c1ccc(O)cc1` as the compound, how does the AC50 read?
Answer: Its AC50 is 11 µM (active) [middle of 4 runs].

Question: Which AC50 does the source give for `CCOP(=S)(OCC)SCCS(=O)(=O)CC` here?
Answer: The AC50 was 19 µM (active).

Question: Which AC50 does the source give for `CC(=O)[O][Hg][c]1ccccc1` here?
Answer: The AC50 was 2.24 µM (active).

Question: Which outcome does the source give for `CCOP(OCC)OCC` here?
Answer: The outcome was “inactive”.

Question: Which outcome does the source give for `C=C(C)C#N` here?
Answer: Its outcome is “inactive”.

Question: For `Fc1ccc(C2(Cn3cncn3)OC2c2ccccc2Cl)cc1` (stereo unspecified), which AC50 is on record?
Answer: Its AC50 is 44.7 µM (active).

Question: For `O=C(O)C(F)(F)C(F)(F)C(F)(F)C(F)(F)C(F)(F)C(F)(F)F`, which AC50 is on record?
Answer: Its AC50 is 212 µM (active) and 219 µM (active).

Question: What about the outcome of the same compound?
Answer: Its outcome is “inactive”.

Question: For `CCC(C)(C)c1ccc(O)c(C(C)(C)CC)c1`, which AC50 is on record?
Answer: Its AC50 is 11.1 µM (active).

Question: Which outcome does the source give for `CN(C)N=O` here?
Answer: The outcome was “inactive”.

Question: Which outcome does the source give for `CCN(CC)C(=O)Cl` here?
Answer: The outcome was “inactive”.

Question: For `CC1(C)CCC(Cc2ccc(Cl)cc2)C1(O)Cn1cncn1` (stereo unspecified), which AC50 is on record?
Answer: The AC50 was 33.4 µM (active).

Question: Which outcome does the source give for `O=C1CCCN1` here?
Answer: Its outcome is “inactive”.

Question: Which outcome does the source give for `CCCCP(CCCC)CCCC` here?
Answer: The outcome was “inactive”.

Question: For `COS(=O)(=O)c1ccc(C)cc1`, which outcome is on record?
Answer: Its outcome is “inactive”.

Question: Which AC50 does the source give for `Clc1ccc(C2(Cn3cncn3)CC(Br)CO2)c(Cl)c1` (stereo unspecified) here?
Answer: The AC50 was 26.9 µM (active).

Question: With `CC(=O)OC(c1ccccc1)C(Cl)(Cl)Cl` (stereo unspecified) as the compound, how does the outcome read?
Answer: The outcome was “inactive”.

Question: With `CC(=[OH+])/C=C(/C)[O-].CC(=[OH+])/C=C(/C)[O-].CC(=[OH+])/C=C(/C)[O-].[Fe]` as the compound, how does the AC50 read?
Answer: Its AC50 is 16.9 µM (active).

Question: With `CC(C)(c1ccccc1)c1ccc(O)c(C(C)(C)c2ccccc2)c1` as the compound, how does the AC50 read?
Answer: The AC50 was 7.97 µM (active).

Question: With `c1cc[c]([Hg][c]2ccccc2)cc1` as the compound, how does the outcome read?
Answer: Its outcome is “inactive”.

Question: With `O=C(Cl)c1ccc(Cl)cc1` as the compound, how does the outcome read?
Answer: Its outcome is “inactive”.

Question: Which AC50 does the source give for `O=C1C2(Cl)C3(Cl)C4(Cl)C(Cl)(Cl)C5(Cl)C3(Cl)C1(Cl)C5(Cl)C24Cl` (stereo unspecified) here?
Answer: Its AC50 is 6.04 µM (active).

Question: And the outcome?
Answer: The outcome was “inactive”.

Question: With `Cl/C=C\C[N+]12CN3CN(CN(C3)C1)C2` as the compound, how does the AC50 read?
Answer: The AC50 was 160 µM (active).

Question: With `ClCc1cccnc1` as the compound, how does the AC50 read?
Answer: The AC50 was 27.9 µM (active).

Question: Which outcome does the source give for `ClC1(Cl)C2(Cl)C3(Cl)C4(Cl)C(Cl)(Cl)C5(Cl)C3(Cl)C1(Cl)C5(Cl)C24Cl` (stereo unspecified) here?
Answer: The outcome was “inactive”.

Question: For `ClC1=C(Cl)[C@]2(Cl)[C@@H]3[C@@H](Cl)[C@@H](Cl)C[C@@H]3[C@@]1(Cl)C2(Cl)Cl`, which outcome is on record?
Answer: Its outcome is “inactive”.

Question: For `CN(C)P(=O)(N(C)C)N(C)C`, which outcome is on record?
Answer: Its outcome is “inactive”.

Question: Which AC50 does the source give for `CCN1CCC2(CC1)COc1cc3c(cc12)N(C(=O)c1ccc(-c2ccc(-c4nnc(C)o4)cc2C)cc1)CC3` here?
Answer: The AC50 was 5.17 µM (active).

Question: What does the source list for `O=C(O)C(F)(F)C(F)(F)C(F)(F)C(F)(F)C(F)(F)C(F)(F)C(F)(F)C(F)(F)C(F)(F)C(F)(F)F`?
Answer: AC50: 7.52 µM (active); outcome: inactive

Question: With `CC(C)c1ccc(CO)cc1` as the compound, how does the outcome read?
Answer: Its outcome is “inactive”.

Question: Which AC50 does the source give for `CCC(C)c1cccc(C(C)CC)c1O` (stereo unspecified) here?
Answer: Its AC50 is 18 µM (active).

Question: For `O=C(c1ccccc1)C(Cl)Cl`, which outcome is on record?
Answer: The outcome was “inactive”.

Question: With `COC[C@H](C)N(C(=O)CCl)c1c(C)csc1C` as the compound, how does the outcome read?
Answer: Its outcome is “inactive”.

Question: Which AC50 does the source give for `Oc1cccc2cccnc12` here?
Answer: Its AC50 is 15.3 µM (active) and 1.64 µM (active).

Question: With `CC(C)C1CCC(Cc2ccc(Cl)cc2)C1(O)Cn1cncn1` (stereo unspecified) as the compound, how does the AC50 read?
Answer: Its AC50 is 13.2 µM (active).

From PubChem BioAssay (EPA / NIEHS)
